Reference: PubChem BioAssay (NCATS)
Inconclusive results are not listed. Entries that show only a call come without a potency. Calls of active or inactive are those of the source. Calls follow the shape of the dose curve; as a rule, active = well fitted cell-killing curve with a large enough effect; inconclusive = small, poorly fitted or top-dose-only effect, or effect the other way; inactive = no such curve, though single readings can be large or run the other way.

Assay: Quantitative High-Throughput drug screen in 47 multiple myeloma cell lines against the NCATS MIPE library collection: KMS34_JCRB cell viability assay (AID 1918985); also: nearly all actives have a fitted effect of over 40% in size
Conditions: KMS34 myeloma viability, CellTiter-Glo ATP luminescence, 48 h; series mostly up to 45.8 µM
Excerpt: PI: Beverly A. Mock Ph.D.
Laboratory of Cancer Biology and Genetics,
Center for Cancer Research, National Cancer Institute,
National Institute of Health, Bethesda, Maryland
Drug resistance and disease progression are common in multiple myeloma (MM) patients, underscoring the need for new therapeutic combinations. […] We hypothesized that effective combinations would reduce MYC expression and enhance p16 activity. […] These preclinical data identify potentially useful drug combinations for evaluation in drug-resistant MM and reveal potential mechanisms of combined drug sensitivity.
Described herein is the primary MIPE qHTS used to cherrypick compounds. Validated compounds were then further tested for potential synergistic activiy.
[1] Peat TJ, Gaikwad SM, Dubois W, Gyabaah-Kessie N, Zhang S, Gorjifard S, Phyo Z, Andres M, Hughitt VK, Simpson RM, Miller MA, Girvin AT, Taylor A, Williams D, D'Antonio N, Zhang Y, Rajagopalan A, Flietner E, Wilson K, Zhang X, Shinn P, Klumpp-Thomas C, McKnight C, Itkin Z, Chen L, Kazandijian D, Zhang J, Michalowski AM, Simmons JK, Keats J, Thomas CJ, Mock BA. Drug combinations identified by high-throughput screening promote cell cycle transition and upregulate Smad pathways in myeloma. Cancer Lett. 2023 Aug 1;568:216284. doi: 10.1016/j.canlet.2023.216284. Epub 2023 Jun 24. PMID: 37356470; PMCID: PMC10408729.
SEQUENCE No. (e.g., 1, 2, 3, etc.); […] (e.g., Cells, Incubation, Reagent, etc.); VALUE and DESCRIPTION.
1; Cells; 5 uL; white, solid bottom 1536-well Greiner assay plate.
2; Compounds; 23 nL; Kalypsis pin tool (Wako USA) equipped with a 1536-well pin head to transfer to the assay plates.
3; Incubation; 48 hours; 37C incubation.
4; Reagent;5uL; CellTiter Glo (Promega).
5; Detector; 425V; Luminescence; Viewlux PerkinElmer.
NOTES (numbers refer to Sequence numbers above)
1. The cell-based screening methods employed in this study were like those previously published. Briefly, the corresponding myeloma cell lines were screened in 1,536-well plates with 500 cells, 5-uL per well for inhibition of cell viability (assessed by measuring ATP levels with CellTiterGlo).
2. NCATS MIPE 4.0 library of approved and investigational drugs were added using the Kalypsis pin tool. Wells treated with DMSO only for 100% viability and media only for 0% viability were used as controls.
3. The assay plates were covered and incubated for 48 hours in a 37C, 5% CO2 incubator with controlled humidity.
4. After 48 hours, CellTilter-GloTM luminescent substrate mix (Promega) reagent was added to the assay plate and plates we incubated for 5 min at room temperature.
5. Signal was measured as median relative luminescence units on a ViewLux (PerkinElmer) multiplate reader.
[1] Heske CM, Davis MI, Baumgart JT, Wilson K, Gormally MV, Chen L, Zhang X, Ceribelli M, Duveau DY, Guha R, Ferrer M, Arnaldez FI, Ji J, Tran HL, Zhang Y, Mendoza A, Helman LJ, Thomas CJ. Matrix Screen Identifies Synergistic Combination of PARP Inhibitors and Nicotinamide Phosphoribosyltransferase (NAMPT) Inhibitors in Ewing Sarcoma. Clin Cancer Res. 2017 Dec 1;23(23):7301-7311. doi: 10.1158/1078-0432.CCR-17-1121. Epub 2017 Sep 12. PMID: 28899971; PMCID: PMC6636827.
Potency is read from the fitted curve at half-maximal effect.

| Structure (SMILES) | Potency |
| --- | --- |
| O=C(O)C(=O)c1cn(Cc2ccccc2)c2ccc(-c3ccc(OC(F)(F)F)cc3)cc12 | inactive |
| CC(C)CC(N(C)C)C1(c2ccc(Cl)cc2)CCC1 (stereo not given) | inactive |
| COC[C@H]1OC(=O)c2coc3c2[C@@]1(C)C1=C(C3=O)C2CCC(=O)[C@@]2(C)C[C@H]1OC(C)=O (stereo not given in full) | 7430 nM (active) |
| COC1(CS(=O)c2ccccc2)CCN(CCc2c[nH]c3ccc(F)cc23)CC1 (stereo not given) | inactive |
| C[C@@H]1[C@@H](C(=O)C[C@H]2O[C@@H]3O[C@]4(C)CC[C@@H]5[C@H](C)CC[C@@H]([C@H]2C)[C@@]35OO4)O[C@@H]2O[C@]3(C)CC[C@H]4[C@H](C)CC[C@@H]1[C@@]24OO3 | 235 nM (active) |
| COc1ccc2c(c1OC)CN1CCc3cc4c(cc3C1C2)OCO4 (stereo not given) | inactive |
| COC[C@@H](NC(C)=O)C(=O)NCc1ccccc1 | inactive |
| CC1=C2C[C@@H]3[C@@H](CC=C4C[C@@H](O)CC[C@@]43C)[C@@H]2CC[C@]12O[C@H]1C[C@H](C)CN[C@H]1[C@H]2C | inactive |
| CNCC(O)c1ccc(O)cc1 (stereo not given) | inactive |
| CN1CCN(C(=O)O[C@H]2c3nccnc3C(=O)N2c2ccc(Cl)cn2)CC1 | inactive |
| COc1ccc(C(CN(C)C)C2(O)CCCCC2)cc1 (stereo not given) | inactive |
| C[C@@H]1[C@@H](CC(C[C@H]2O[C@@H]3O[C@]4(C)CC[C@@H]5[C@H](C)CC[C@@H]([C@H]2C)[C@@]35OO4)C[S+](=O)([O-])c2ccc(COC(=O)N(C)C)cc2)O[C@@H]2O[C@]3(C)CC[C@H]4[C@H](C)CC[C@@H]1[C@@]24OO3 (stereo not given in full) | 74.3 nM (active) |
| CN(C)CCc1ccc(O)cc1 | inactive |
| Cc1sc2c(c1C)C(c1ccc(Cl)cc1)=N[C@@H](CC(=O)OC(C)(C)C)c1nnc(C)n1-2 | 235 nM (active) |
| C[C@@H]1O[C@@H](O[C@H]2C[C@@H](O)[C@]3(CO)[C@H]4[C@H](O)C[C@]5(C)[C@@H](C6=CC(=O)OC6)CC[C@]5(O)[C@@H]4CC[C@]3(O)C2)[C@H](O)[C@H](O)[C@H]1O | 59 nM (active) |
| Cn1cc(C2=C(c3cn(C4CCN(Cc5ccccn5)CC4)c4ccccc34)C(=O)NC2=O)c2ccccc21 | 10500 nM (active) |
| N[C@@H](Cc1ccc(N(CCCl)CCCl)cc1)C(=O)O | 16600 nM (active) |
| C#CCN(C)[C@H](C)Cc1ccccc1 | inactive |
| Cc1cccc(C)c1NC(=O)CN1CCCC1=O | inactive |
| O=C1CC[C@@]2(O)[C@H]3Cc4ccc(O)c5c4[C@@]2(CCN3CC2CC2)[C@H]1O5 | inactive |
